# Screens deposited in PubChem by The Scripps Research Institute Molecular Screening Center.
# GPR151 ag: activators of human GPR151; PathHunter beta-arrestin GPR151 cells, luminescence; 1% of 650,000 active; activation, % at 11.2 µM; Q8TDV0; in the data active = activation above about 4.9%;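 also: 0% = median of compound wells and 100% = cells with positive control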
# Target sequence (Q8TDV0 whole entry, looked up): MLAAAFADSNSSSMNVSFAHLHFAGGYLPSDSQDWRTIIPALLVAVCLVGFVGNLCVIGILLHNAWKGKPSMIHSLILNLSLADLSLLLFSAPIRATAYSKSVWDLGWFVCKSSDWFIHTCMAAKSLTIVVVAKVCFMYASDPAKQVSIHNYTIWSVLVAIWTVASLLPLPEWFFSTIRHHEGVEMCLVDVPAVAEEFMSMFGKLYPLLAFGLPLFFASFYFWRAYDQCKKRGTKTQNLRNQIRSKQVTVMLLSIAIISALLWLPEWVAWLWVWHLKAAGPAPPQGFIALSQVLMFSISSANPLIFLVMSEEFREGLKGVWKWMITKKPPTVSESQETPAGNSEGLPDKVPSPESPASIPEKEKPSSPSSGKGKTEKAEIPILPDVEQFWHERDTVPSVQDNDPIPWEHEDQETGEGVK
# MITF inh: blocks human microphthalmia-associated transcription factor; AlphaScreen MITF homodimerization, bead proximity signal; inhibition, % at 2.6 µM; 0.91% of 650,000 active; AID 1259374; in the data active = inhibition above about 50%;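 also: 0% = vehicle wells with protein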
# TEAD-YAP inh: TEAD-YAP interaction inhibition. HEK-TIYL cells, TEAD-Gal4/YAP UAS-luciferase luminescence. 1.4% of 640,000 active. inhibition, % at 9.12 µM; in the data active = inhibition above about 32%;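 also: 0% = median of test compound wells and 100% = reference inhibitor wells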
# FBW7 activator: activators of human E3 ligase FBW7. Q969H0. AlphaScreen FBW7–phospho-cyclin E peptide binding, activator screen. normalized activity (activation), % at 26.1 µM. 0.13% of 650,000 active; in the data active = normalized activity above about 1.9%;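 also: purified mutant Fbw7 with reduced substrate affinity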
# An asterisk follows results filed as active; . = no result shown. A selection: hits, their analogues and other compounds. The true share with any hit is near 3.5%.
SMILES,GPR151 ag,MITF inh,TEAD-YAP inh,FBW7 activator
CCOC(=O)c1nc(Nc2ccc(Oc3ccc4c(c3)C(=O)N(c3cccc(C(F)(F)F)c3)C4=O)cc2)c2ccccc2n1,0.9,7.3,1.8,-0.2
COc1cc(OC)c(OC)cc1/C=C/c1nc2ccccc2c(=O)n1-c1ccc(C)cc1,-1.7,11.3,4.7,-0.1
Cc1cccc(/C=N\NC(=O)c2ccc([N+](=O)[O-])cc2)c1O,-1.4,-6.9,61.7*,-0.7
Oc1ccc(CCNc2nc(Nc3ccc(N4CCOCC4)cc3)nc3c2ncn3C2CCCCC2)cc1,1.9,8.0,6.0,-0.2
CCCOC(=O)c1ccc(NC(=O)c2ccc(C(C)(C)C)cc2)cc1,-0.2,11.5,-57.9,-0.1
CCOCCCNC1CCN(c2nc(C)c3cc(C)ccc3n2)CC1,-0.2,-21.0,48.6*,0.0
CC(C)(C)c1ccc(-c2cn[nH]c2N)cc1,-0.9,11.2,-2.0,0.2
CCCCOC(=O)CSC1=C(C#N)C(c2ccc(Cl)cc2)CC(=O)N1 (stereo not drawn),-0.8,6.0,1.9,0.0
O=C(c1cc(-c2ccncc2)nc2ccc(Cl)cc12)N1CCN(c2ccccn2)CC1,-0.4,-6.1,39.6*,-0.1
CC(=O)N1CCN(c2cc(C)nc3cc(-c4ccc(F)cc4)nn23)CC1,-0.9,-1.8,13.2,0.2
COc1cc(-c2nnn(CC(=O)N3CCCCC3)n2)ccc1OCc1ccccc1,1.3,2.5,-3.8,0.0
N#C/C(=C\c1ccccc1)c1nn(CCO)c(N)c1C#N,1.8,15.5,-16.7,0.2
CCNC(=O)COC(=O)c1cc(-c2ccco2)nc2ccccc12,-0.3,47.6,2.7,-0.1
CC(=O)NC1=NN(C(C)=O)C(C)(c2ccc3ccccc3c2)S1 (stereo not drawn),-0.1,0.6,4.0,0.0
CCOC(=O)C1C(=O)CC(C)(O)C(C(=O)OCC)C1c1ccc(CC)cc1 (stereo not drawn),0.8,6.2,5.2,0.1
CCOC(=O)c1cc2sccc2n1CC(=O)N1CC(C)CC(C)C1 (stereo not drawn),-1.2,-3.2,-4.1,-0.1
CC1CCN(C(=O)CCl)c2ccccc2S1 (stereo not drawn),-0.4,14.6,66.7*,0.1
COc1ccc2c(=O)c(-c3ccc(O)cc3)coc2c1,-2.0,-7.4,80.8*,-0.1
COc1ccc(OC)c([C@@H]2Nc3ccc(C(=O)O)cc3[C@@H]3C=CC[C@@H]32)c1,-1.1,30.7,-6.5,-0.1
CCOC(=O)Nc1c(C)cc(C)cc1[N+](=O)[O-],-0.1,8.0,50.0*,0.2
c1cn(Cc2ccc(Nc3nccc(-c4cncc(N5CCOCC5)c4)n3)cc2)cn1,0.2,2.9,68.2*,0.3
CC(C)(C)c1ccc(C(=O)NCCOc2ccccc2)cc1,-1.6,1.6,35.7*,0.2
CC1CCN(CN2C(=O)C3(OCCO3)c3ccccc32)CC1,-0.4,1.3,5.5,0.0
COC(=O)C1=C(C)Nc2nnnn2C1c1cc(OC)c(OC)c(OC)c1 (stereo not drawn),0.6,6.3,50.9*,0.0
COC(=O)Cc1nc(NCc2ccccc2OC)c2c(C)c(C)sc2n1,0.7,20.2,4.1,0.7
SMILES,GPR151 ag,MITF inh,TEAD-YAP inh,FBW7 activator
Nc1cc(-c2ccccc2)nn1S(=O)(=O)c1ccc([N+](=O)[O-])cc1,-0.4,22.2,9.3,0.0
Cc1cnc(-c2ccccc2)nc1NCCN(C(C)C)C(C)C,0.0,6.9,-2.3,0.3
COc1ccc(C(=O)/C(=C\c2ccc(C)o2)c2nc3ccccc3o2)cc1,-0.6,3.0,37.8*,-0.3
COc1ccc(OC)c(CC(=O)N2CCc3nc(N4CCCCC4)[nH]c(=O)c3C2)c1,0.6,-2.0,49.8*,-0.1
Cc1ccc(NC(=O)C2(S(=O)(=O)c3ccc(Cl)cc3)CC2)cc1,1.2,-6.8,1.1,0.0
Cc1nccc2[nH]c(=O)c(C(=O)NCCN3CCN(c4cccc(Cl)c4)CC3)cc12,-1.5,-14.8,-3.1,-0.1
NC(CCCc1ccccc1)c1ccc2c(c1)OCCO2 (stereo not drawn),0.6,21.5,54.7*,0.9
Cc1cc(-n2sc(Cl)c(C)c2=O)ccc1Cl,0.1,-3.5,42.9*,0.0
CCOC(=O)CCN1C(=O)[C@H]2[C@H]3[C@H](O)[C@H](O)C/C(=N\NC(=O)OCc4ccccc4)[C@@H]3CC[C@H]2C1=O,0.5,10.9,.,0.0
